Screens as filed in PubChem BioAssay.
Many of the other results were omitted from the sample, so hits are more common in it than they were.
HT1080 IDH1KD tx: kills HT-1080 cells with IDH1 knockdown; HT-1080 IDH1 knockdown viability, ATP luminescence, 48 h; Potency, µM (titrated, usually from 46.1 µM), inactives show at the highest dose activity, negative = toxicity, usual class: cytotoxic; 2% of 360,000 active;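 further: potency means the concentration at half of the fitted maximal effect; 0% = DMSO wells and -100% = cell-free medium wells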
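CellTiter-Glo luminescence after 48 h compound exposure at 37 degrees C of IDH1-knockdown HT-1080 cells in 5% FBS RPMI. %Activity scaled between DMSO wells and cell-free media wells, with curves fitted and assigned curve classes.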
IL1B secr inh: inflammasome signaling inhibition, IL-1 beta readout. activity change, % at 57.5 µM. THP-1 LPS/ATP IL-1B secretion, AlphaLISA, 16 h; stronger effect = lower value. 4.7% of 360,000 active; in the data active means activity change below about -50%; inconclusive means mostly about -30% to -49%
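THP-1 cells pretreated 1 hr with compounds (up to 57.5 uM final), then stimulated with LPS (250 ng/mL final) plus ATP (1.25 mM final); secreted IL-1B measured by AlphaLISA after 16 hr, decreased signal indicating inhibition.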
ALOX12 inh: ALOX12 (human) lipoxygenase inhibition | P18054 | purified 12hLO, xylenol orange hydroperoxide absorbance | Potency, µM (titrated, usually from 108 µM), inactives show at the top dose activity change, negative = inhibition, usual class: inhibitors | 1.1% of 580,000 active; further: potency means the concentration at half of the fitted maximal effect
Target sequence (P18054 whole entry, looked up): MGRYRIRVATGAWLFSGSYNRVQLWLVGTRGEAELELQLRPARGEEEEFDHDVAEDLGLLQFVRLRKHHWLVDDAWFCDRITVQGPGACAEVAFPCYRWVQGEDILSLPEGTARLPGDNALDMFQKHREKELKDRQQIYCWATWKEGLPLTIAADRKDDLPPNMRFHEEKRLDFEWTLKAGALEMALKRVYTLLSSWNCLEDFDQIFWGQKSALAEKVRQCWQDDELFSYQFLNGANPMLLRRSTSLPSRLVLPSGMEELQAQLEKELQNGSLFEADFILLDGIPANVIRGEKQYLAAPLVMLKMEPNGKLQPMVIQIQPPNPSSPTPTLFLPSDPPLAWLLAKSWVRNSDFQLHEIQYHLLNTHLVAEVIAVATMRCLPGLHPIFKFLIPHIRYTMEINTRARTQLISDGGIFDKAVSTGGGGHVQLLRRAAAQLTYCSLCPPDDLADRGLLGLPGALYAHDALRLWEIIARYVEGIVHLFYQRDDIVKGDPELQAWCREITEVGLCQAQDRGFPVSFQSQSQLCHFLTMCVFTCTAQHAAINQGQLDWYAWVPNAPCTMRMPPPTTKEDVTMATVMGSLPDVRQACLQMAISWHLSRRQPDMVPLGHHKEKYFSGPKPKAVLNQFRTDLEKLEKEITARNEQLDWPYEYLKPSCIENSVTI
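Purified human 12hLO at 150 nM in 25 mM Hepes, 0.01% Triton X-100, pH 7.0, preincubated 15 min at room temperature with compound. Reaction started with 40 uM arachidonic acid, 30 min at room temperature. Hydroperoxide measured by Fe-xylenol orange, 573/405 nm absorbance ratio.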
HT1080-NT tox: kills 2HG-producing HT-1080-NT fibrosarcoma cells | HT-1080-NT fibrosarcoma viability, CellTiter-Glo ATP luminescence, 48 h | Potency, µM (series often up to 46.1 µM), for inactives: at the top dose activity, negative = less viability, most hits filed as cytotoxic | 1.6% of 360,000 active;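 further: NT is the 2HG producing partner of a matched IDH1 knockdown line; potency means the concentration at half of the fitted maximal effect; 0% = DMSO-treated cells and -100% = media-only wells without cells; nearly all actives have a fitted effect of over 55% in size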
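750 cells/well, RPMI + 5% FBS; 2 h settle, compound pin-transfer, 48 h at 37 degrees C. CellTiter-Glo 10 min RT, luminescence. Normalized to DMSO and media-only wells.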
TDP1 cell CPT: DT40-hTDP1 cell growth loss with CPT; Potency, µM (titrated, usually from 46.2 µM), inactives show at the highest dose activity change, negative = growth inhibition, most hits filed as inhibitors; chicken DT40 Tdp1-/-;hTDP1 cells + 20 nM CPT, ATP luminescence, 48 h; 12% of 420,000 active; further: potency means the concentration at half of the fitted maximal effect; nearly all actives have a fitted effect of over 55% in size
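Chicken DT40 Tdp1-/- cells complemented with human TDP1, 400 cells/well, exposed to compounds plus 20 nM camptothecin for at least 48 h at 37 C; viability read as ATP content by CellTiter-Glo luminescence.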
DT40 TDP1 no CPT: qHTS for Inhibitors of human tyrosyl-DNA phosphodiesterase 1 (TDP1): qHTS in cells in absence of CPT | AID 686978, 2013 | Potency, µM (highest dose often 46.2 µM), for the others: at the top dose activity change, negative = growth inhibition, most hits filed as inhibitors | DT40 Tdp1-/- hTDP1 cells, no CPT, ATP luminescence, 48 h | 15% of 420,000 active; further: potency means the concentration at half of the fitted maximal effect; nearly all actives have a fitted effect of over 55% in size
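No-CPT arm: Tdp1-/-;hTDP1 DT40 cells (400/well) plus compounds, incubated ≥48 hr at 37 °C. Readout CellTiter-Glo luminescence.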
* marks the source's active call; other numbers are inactive results; ? = inconclusive; / = no result given; ! = a repeat was not active; [ ] = another dose, or the depositor's remark. Unless noted, the call rests on the fitted dose curve; in most records, active means well fitted curve in the direction sought with a large enough effect; inconclusive means small, poorly fitted or top-dose-only effect, or another doubt; inactive means no such curve, though single readings can be large; an effect the other way counts as inactive or inconclusive. Unless noted, on the % scale 0 is the no-effect control and ±100 the full control effect.

SMILES	HT1080 IDH1KD tx	IL1B secr inh	ALOX12 inh	HT1080-NT tox	TDP1 cell CPT	DT40 TDP1 no CPT
Cc1[nH]c2ccccc2c1/C=C/C(=O)c1ccccc1	?	-12	-10%	-28%	?	?
COCC(C)n1c(COc2ccccc2F)nnc1SCc1ccc(C(C)(C)C)cc1 (configuration not stated)	/	/	-25%	/	/	/
COc1ccc(C2=NNC(=O)CC2)cc1	0%	13	-20%	-5%	-20%	-16%
COc1ccc2c(c1)-c1c(ssc1=S)C(C)(C)N2C(=O)CSC1=NCCS1	-22%	-21	-22%	-4%	?	23µM*
O=C(C1CCCN(S(=O)(=O)c2cccc3cccnc23)C1)N1CCN(c2ccc(F)cc2)CC1 (configuration not stated)	-4%	7	316%	-4%	23µM*	?
O=C1CS(=O)C2(CCN(S(=O)(=O)Cc3ccccc3F)CC2)N1CC1CC1 (configuration not stated)	/	/	37%	/	/	/
CCOC(=O)N1C2=NC(C(=O)OC)=C(C(=O)OC)[C@@H]3N(C)c4ccccc4[C@]23C[C@H]1C(=O)OC	-3%	0	?	1%	16µM*	18µM*
O=C(NC(NC(=S)Nc1cccc(C(=O)O)c1)C(Cl)(Cl)Cl)OCc1ccccc1 (configuration not stated)	10%	5	0%	24%	14%	-2%
O=[N+]([O-])c1ccccc1C=NNC(=S)NN=Cc1ccccc1[N+](=O)[O-]	?	-7	?	?	6.5µM*	3.3µM*
Cn1c2nc(=O)n(-c3ccccc3)c(=O)c-2nc2c1CCCC2	-13%	11	/	-11%	21µM*	?
Cc1ccccc1Nc1nc(NC2CCCCC2)nc2c1cnn2C	/	/	-1%	/	/	/
Cc1cc(C)n(CCNC(=O)[C@H]2O[C@@H](n3ccc(N)nc3=O)[C@H](O)[C@@H]2O)n1	1%	-8	50µM*	4%	9%	34%
COc1ccc(Cn2c(CCC(=O)Nc3ccc(C)c(C)c3)nc3cccnc32)cc1	-23%	?	3%	-18%	13µM*!	21µM*
CC/C(=N\Nc1ccccc1[N+](=O)[O-])c1ccc(O)cc1	21µM*	-23	?	?	-20%	-10%
N#Cc1ccc(/C=C/C(=O)c2cccnc2)cc1	?	?	-16%	?	10µM*	15µM*
Cc1oc2ncn(C)c(=O)c2c1C(=O)NC(C)c1ccccc1 (configuration not stated)	/	/	-5%	/	-19%	-29%
COc1cccc(/C=C/C(=O)Oc2ccc(C3SCCS3)cc2OC)c1	/	/	13%	/	/	/
COc1ccc(C(=O)N[C@H]2C[C@H]3C(=O)NC[C@@H](CCC(=O)N4CCc5ccccc54)N3C2)cc1	/	/	4%	/	/	/
COc1ccc(C(CNC(=O)c2ccc(S(=O)(=O)N3CC(C)CC(C)C3)cc2)N(C)C)cc1 (configuration not stated)	?	-52*	-14%	?	?	29µM*
COC(=O)c1ccccc1NC(=O)C1CCCN(S(C)(=O)=O)C1 (configuration not stated)	1%	20	10%	-5%	-1%	-2%
CC(C)C(=O)N1CCN(c2ccccc2NC(=O)c2cc([N+](=O)[O-])ccc2N2CCOCC2)CC1	-6%	-4	-23%	-5%	?	13µM*
CC(=O)c1c(C)oc2ccc(N(C(C)=O)S(=O)(=O)c3ccc(Cl)c([N+](=O)[O-])c3)cc12	6.5µM*	-117*	0%	?	?	?
COC(=O)Cn1c(N)[n+](Cc2ccccc2)c2ccccc21	2%	0	4%	1%	7%	0%
COc1cccc(N2CCN(Cc3nnc(-c4ccc5c(c4)OCO5)o3)CC2)c1	/	/	0%	/	1%	-27%
COc1ccccc1OCc1nc2ccccc2[nH]1	10%	-24	0%	3%	-2%	-14%
SMILES	HT1080 IDH1KD tx	IL1B secr inh	ALOX12 inh	HT1080-NT tox	TDP1 cell CPT	DT40 TDP1 no CPT
O=C(N/N=C/c1ccc([N+](=O)[O-])o1)C(=O)Nc1ccc(C(=O)O)cc1	9%	18	-21%	-17%	-24%	-14%
CN(C)CCCN(C(=O)c1cccs1)c1nc2cc3c(cc2s1)OCO3	2%	-10	0%	-12%	-18%	?
COc1ccc(-n2c(C)c(C(C)=O)c3cc(OC(=O)c4ccc(C)cc4)ccc32)cc1	/	/	-16%	/	?	23µM*
Cc1ccccc1Nc1c(-c2cccs2)nc2cccc(C)n12	/	/	-6%	/	15µM*	13µM*
O=[S+]([O-])(c1ccccc1)N1CCn2c(nnc2-c2ccncc2)C1	/	/	8%[176 µM]	/	/	/
Cc1ccc(NC(=O)CSc2nc(-c3cccs3)cc(C(F)(F)F)n2)cc1C	/	/	-19%	/	7.3µM*	5.8µM*
Cc1ccc2oc(-c3cc(NC(=O)/C=C/c4ccco4)ccc3Cl)nc2c1	/	/	?	/	?	21µM*
CCCCN1CC(COCc2ccccc2)Oc2cccc(N3CCCC3)c2S1(=O)=O (configuration not stated)	-1%	15	-10%	-1%	?	16µM*
COc1ccc(C2/C=C\CN(C(=O)Nc3ccc(C(F)(F)F)cc3)CC(=O)N2Cc2ccc(F)cc2)cc1 (configuration not stated)	?	0	/	?	15µM*	13µM*
O=C(C1CC1)N1CCc2cc(Br)cc(S(=O)(=O)NCCCN3CCCC3)c21	-3%	11	20%	0%	18%	-6%
COc1ccccc1NC(=O)c1ccc(Cl)c(S(=O)(=O)N2CCCCC2)c1	-3%	4	3%	0%	?	?
CCOc1ccccc1N1CSC2=C(C#N)C(c3c(OC)ccc4ccccc34)CC(=O)N2C1 (configuration not stated)	-7%	12	3.2µM*	4%	?	21µM*
CC1(Cc2ccc(Cl)cc2)C(=O)Nc2ccc(-c3ccc(F)c(Cl)c3)cc21 (configuration not stated)	?	-19	-24%	?	?	?
COc1cc(OC)cc(C(=O)Nc2cc(-c3nc4ccccc4s3)ccc2OC)c1	/	/	0%	/	0%	-3%
Oc1ccc(C[C@H]2CNC(=S)N2CC2CCCN2C[C@H](Cc2ccc(O)cc2)N2C[C@H](Cc3ccc(O)cc3)N(CC3CCCCC3)C2=S)cc1 (some centres not stated)	?	0	?	16µM*	7.3µM*	5.8µM*
CC(=O)Nc1cnc(-c2cccc(C(=O)N3CCOCC3)c2)cn1	3%	9	0%	20%	6%	7%
O=C(COc1ccc(F)cc1)Nc1ccc(C(=O)OCc2cc(=O)n3nc(C4CC4)sc3n2)cc1	/	/	-27%	/	?	-23%
O=C(N/N=C/c1ccc[nH]1)c1ccccc1[N+](=O)[O-]	10%	-8	0%	11%	-4%	-10%
CCCN(CCC)Cc1cc(=O)oc2cc(C)cc(C)c12	1%	3	?	20%	?	?
CCC(C(=O)NC(C)c1ccccc1)C(=O)NC(C)c1ccccc1 (configuration not stated)	3%	0	-3%	3%	8%	-13%
